Among all 4,000 compounds or so, about 15 (0.4%) were called active.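 Rule for the calls: active = calcium fluorescence ratio, averaged over duplicates, at least 3 SD of the buffer-well ratio, meaning a nonspecific response in receptor-free cells; inactive = the rest.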 A selection follows.
experiment: calcium response in parental HEK293 cells, primary screen, counter-screen for MrgX1 allosteric activator project, cell-based, Fluo-4 calcium flux, duplicate (AID 624114); details: Fluo-4 fluorescence ratio, at 10 µM;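 note: untransfected parental HEK293 lacking MrgX1 used as counterscreen for MrgX1 allosteric activators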

Row | SMILES | outcome
1 | Cc1ccnc(NC(=O)C(C)N2C(=O)c3ccccc3C2=O)c1 (configuration not stated) | inactive
2 | CCC(C)c1ccccc1N1CC(C(=O)N2CCN(S(=O)(=O)c3ccc(F)cc3)CC2)CC1=O (configuration not stated) | inactive
3 | Cc1ccc(Nc2nc(-c3ccc(O)cc3O)cs2)nc1 | inactive
4 | CCC(C)Sc1nc(C)nc2c1c(=O)n(C)c(=O)n2C (configuration not stated) | inactive
5 | Cc1ccnc(-n2sc3ccccc3c2=O)n1 | inactive
6 | CCOC(=O)C1=C(O)CSC1=Nc1cccc(Cl)c1 | inactive
7 | COCc1nnc(NC(=O)c2ccc3c(c2)OCO3)s1 | inactive
8 | CC1(C(=O)O)CCC(C(=O)Nc2ccc(Cl)c(Cl)c2)C1(C)C (configuration not stated) | inactive
9 | CC(C)CNc1ncnc2c1cnn2Cc1ccc(Cl)cc1 | inactive
10 | CCc1ccc(N(CC(=O)Nc2sc3c(c2C(=O)OC)CCCC3)S(C)(=O)=O)cc1 | inactive
11 | OCCn1c(-c2ccccc2)csc1=Nc1ccccc1 | inactive
12 | CCOc1ccc(NC(=O)CCNC(=O)c2ccc(Br)cc2)cc1 | inactive
13 | Cc1ccc(C(C(=O)NC2CCCCC2)N(C(=O)c2csnn2)C2CC2)o1 (configuration not stated) | inactive
14 | COc1ccc(-c2cc(C(F)(F)F)nc(S(C)(=O)=O)n2)cc1OC | inactive
15 | O=C(C1CCN(S(=O)(=O)c2cnc[nH]2)CC1)N1CCN(Cc2ccc3c(c2)OCO3)CC1 | inactive
16 | O=C(Nc1cccc(Cl)c1)c1cncn1-c1ccc(F)cc1 | inactive
17 | Cc1nonc1C1CCCN1Cc1nc(-c2ccc(F)cc2F)oc1C (configuration not stated) | inactive
18 | Cc1ccc2c(C)c(C(=O)N(C)CCC3CCCCO3)oc2c1C (configuration not stated) | inactive
19 | O=C(CN1CCN(c2ccc(Cl)cc2)CC1)N1CCCC1 | inactive
20 | COc1cc2c(cc1O)C(SC)=NC(C)(C)C2 | inactive
21 | FC(F)Oc1ccc(NC(=S)NCc2ccco2)cc1Cl | inactive
22 | COc1ccc(Nc2nnc(C)c3ccccc23)cc1 | inactive
23 | Cc1c(C)c2c(OCC(=O)N[C@@H](C(=O)O)c3ccccc3)cc3c(c2oc1=O)CCC(C)(C)O3 | inactive

Row | SMILES | outcome
24 | CCSc1nsc(NC(=O)Nc2cccc(C(C)=O)c2)n1 | inactive
25 | Cc1c(C(=O)N2CCN(c3ccc(F)cc3)CC2)oc2c1C(=O)CCC2 | inactive
26 | O=C(c1cccc(S(=O)(=O)Nc2ccccc2Cl)c1)N1CCN(C(=O)c2ccco2)CC1 | inactive
27 | O=C(Cn1c(-c2cncs2)nc2ccccc21)NC1CCCC1 | inactive
28 | CC1(C)CC2CC(C)(CN2c2ncnc3ccc(Br)cc23)C1 (configuration not stated) | inactive
29 | CCOC(=O)c1c(NC(=O)CSc2cn(CC)c3ccccc23)sc2c1CCC2 | inactive
30 | O=C(O)CSC(NC(=O)c1cccnc1)(C(F)(F)F)C(F)(F)F | inactive
31 | CCOC(=O)N1CCN(C(=O)COCc2cc(-c3ccc4c(c3)OCO4)on2)CC1 | inactive
32 | COc1ccc(C(=O)Nc2c(N)nc(SCC(=O)N3CCC(C)CC3)[nH]c2=O)cc1OC | inactive
33 | CCOc1cc(-c2conc2N)cc(OCC)c1OCC | inactive
34 | O=C1CCCN1CCCNC(=S)Nc1ccc(F)c(Cl)c1 | inactive
35 | COc1ccc(C(=O)NNC(=S)NC(=O)c2ccccc2)cc1 | inactive
36 | Nc1ccc(Oc2ccc(Cl)cc2)cc1 | inactive
37 | CN(CC(=O)Nc1ccccc1Cl)C(=O)COc1cccc2c1OC(C)(C)C2 | inactive
38 | CCOc1ccc2nc(/N=C/c3nc(-c4ccccc4)oc3O)sc2c1 | inactive
39 | FC(F)(F)c1cc(-c2cccs2)nc(NCc2ccco2)n1 | inactive
40 | O=C(CSc1c2c(nc3ccc(Cl)cc13)CCCC2)NCc1ccco1 | inactive
41 | COc1ccc(Nc2nc(-c3cccnc3)nc3ccccc23)cn1 | inactive
42 | CN(C)CCn1c(=S)[nH]c2ccc(Cl)cc2c1=O | inactive
43 | COC(=O)c1sccc1NS(=O)(=O)c1ccc(F)cc1F | inactive
44 | COc1ccc2c(c1)OC(O)(C(F)(F)C(F)F)CC2=O (configuration not stated) | inactive
45 | CC(C)NC(=S)Nc1cccc2cnccc12 | inactive
46 | C=CCNC(=O)c1cc(-c2ccccc2O)on1 | inactive

Row | SMILES | outcome
47 | O=C(Nc1ccccc1N1CCCCC1)c1ccc2nccnc2c1 | inactive
48 | Cc1ccc2c(c1)c1ncnc(N3CCc4ccccc4C3)c1n2C | inactive
49 | CCc1ccc2nc3sc(C(=O)Nc4nnc(CC)s4)c(N)c3cc2c1 | inactive
50 | COc1ccc(C(=O)NC(=S)NNC(=O)c2c(-c3ccccc3)noc2C)cc1 | inactive
51 | COc1ccccc1N(CC(=O)N1CCCCC1)S(=O)(=O)c1ccccc1 | inactive
52 | CC(C)OCCCNc1ncnc2c1[nH]c1ccc(F)cc12 | inactive
53 | COc1cc(CCC(=O)Nc2ccncc2Cl)cc(OC)c1OC | inactive
54 | CCCc1[nH]nc2c1C(c1ccc(Br)s1)C(C#N)=C(N)O2 (configuration not stated) | inactive
55 | O=C(Cc1ccccn1)c1ccc(O)cc1O | inactive
56 | Cc1cccn2c(=O)c(/C=C3\SC(=S)N(CC(C)C)C3=O)c(NCCCOC(C)C)nc12 | inactive
57 | O=C(Nc1ccccc1N1CCOCC1)c1csc2c1CCCC2 | inactive
58 | Brc1ccccc1C1Nc2cccc3cccc(c23)N1 | inactive
59 | Cc1ccc(NC2(C#N)C(=O)Nc3ccccc32)cc1 (configuration not stated) | inactive
60 | Cc1nccn1CCC1CCCCN1C(=O)CCc1nnc(-c2ccsc2)o1 (configuration not stated) | inactive
61 | OCc1ccc(OCCCOc2cccc3cccnc23)cc1 | inactive
62 | COc1ccc(NC(=O)c2cc(-c3ccc(C)o3)nc3ccccc23)cc1 | inactive
63 | CN1/C(=C\C=C2\N=C(c3ccc(F)cc3)OC2=O)C(C)(C)c2ccccc21 | inactive
64 | COc1cc(C)c(C)cc1S(=O)(=O)N1CCCc2ccccc21 | inactive
65 | Cc1ccc(CS(=O)(=O)c2ncc(Cl)c(C(=O)Nc3nnc(C)s3)n2)cc1 | inactive
66 | O=C(Nc1nnc(-c2ccccc2)o1)c1cc(-c2cccs2)nc2ccccc12 | inactive
67 | COC(=O)Cn1c(O)c(N=NC(=O)OC)c2ccccc21 | inactive
68 | CN(c1cccc(NC(=O)Nc2ccc(Cl)cc2)c1)S(C)(=O)=O | inactive
69 | CCc1cc(=O)oc2cc(C)cc(OCC(=O)N3CCC[C@@H]3C(=O)O)c12 | inactive

Row | SMILES | outcome
70 | CCOC(=O)c1c(C)[nH]c(=S)c(C#N)c1-c1ccccc1 | inactive
71 | CCOc1ccccc1C1CC(c2ccc(Cl)cc2)Nc2nc(N)nn21 (configuration not stated) | inactive
72 | Cc1c(C(=O)N2CCCc3ccccc32)sc2nc(-c3ccccc3)cn12 | inactive
73 | O=C(Cc1nc2ccccc2[nH]c1=O)c1ccc(Cl)cc1 | inactive
74 | COc1cc(C2/C(=C(\O)c3ccc4c(c3)CC(C)O4)C(=O)C(=O)N2Cc2ccco2)ccc1O (configuration not stated) | inactive
75 | CCc1nnc(NC(=O)CSc2nc3c(c(=O)n2-c2ccccc2OC)SCC3)s1 | inactive
76 | N=C(N)SCc1cccc2ccccc12 | inactive
77 | CCCCC(=O)NNC(=S)NC(=O)C(c1ccccc1)c1ccccc1 | inactive
78 | Cc1occc1C(=O)Nc1nnc(-c2ccncc2)s1 | inactive
79 | Cc1ccc2nc(-c3ccc(NC(=O)c4cccnc4)cc3)oc2c1 | inactive
80 | COCCNC(=O)C1CCN(S(=O)(=O)c2ccc3c(c2)OCCO3)CC1 | inactive
81 | CCN(CC)c1ccc(C2C3CCCCC3(O)CCN2CC(=O)Nc2ccccc2)cc1 (configuration not stated) | inactive
82 | COC(=O)c1c(NC(=O)CN(c2ccc(C)c(C)c2)S(C)(=O)=O)sc2c1CCCC2 | inactive
83 | CC(C)(C)Nc1c(-c2cccs2)nc2ccccn12 | inactive
84 | Cc1onc(-c2ccccc2)c1C(=O)NNC(=S)NC(=O)c1ccc(F)cc1 | inactive
85 | COc1cccc(CCNC(=O)COc2cccc3c2OC(C)(C)C3)c1 | inactive
86 | COc1ccc(-n2c(SCC(=O)NCc3ccco3)nnc2-c2c[nH]c3ccccc23)cc1 | inactive
87 | CCS(=O)(=O)c1ccc2c(c1)N(S(=O)(=O)c1ccccc1)CC(C(=O)O)O2 (configuration not stated) | inactive
88 | Cc1nn(C(=O)c2ccoc2C)c(N)c1-c1ccccc1 | inactive
89 | O=C(COC(=O)C1CCN(S(=O)(=O)c2ccc3c(c2)OCCO3)CC1)Nc1ccccc1OC(F)F | inactive
90 | CC(=O)N(C)c1ccc(NC(=O)C(F)(F)F)cc1 | inactive
91 | O=C(CC(O)(C(F)(F)F)C(F)(F)F)Nc1ccc(Cl)c(Cl)c1 | inactive
92 | O=C(CCN1CCc2ccccc2C(O)(c2ccccc2)C1)c1ccc2c(c1)OCCO2 (configuration not stated) | inactive

Row | SMILES | outcome
93 | COc1ccc(C2SCCN2S(=O)(=O)c2ccccc2)cc1OC (configuration not stated) | inactive
94 | CCc1cc2c(SCC(=O)Nc3ncc(Cl)c(C)c3Cl)ncnc2s1 | inactive
95 | CCOC(=O)c1c(NC(=O)CNC2CCCc3ccccc32)sc(C(N)=O)c1C (configuration not stated) | inactive
96 | O=S(=O)(c1ccc2ccccc2c1)N1CCN(S(=O)(=O)N2CCOCC2)CC1 | inactive
97 | Cc1cc(=O)oc2cc(NC(=O)C3CC(=O)N(Cc4ccccc4)C3)ccc12 (configuration not stated) | inactive
98 | CCN(C(=O)CSc1nnc2ccccn12)C1CCS(=O)(=O)C1 (configuration not stated) | inactive
99 | CC(=O)N(C1=C(Cl)C(=O)c2ccccc2C1=O)c1ccc(C(=O)O)cc1 | inactive
100 | COc1ccc(C(=O)CSc2n[nH]c(N)n2)cc1 | inactive
101 | O=C(Nc1ccccc1)c1nnsc1S(=O)(=O)c1ccc(Cl)cc1 | inactive
102 | Cc1ccc2cc(/C=N/Nc3ccc(C(=O)O)cc3)c(Cl)nc2c1 | inactive
103 | c1ccc(-c2[nH]ncc2-c2nc3ccccc3[nH]2)cc1 | inactive
104 | COc1ccccc1Oc1nc(-c2cccnc2)nc2ccccc12 | inactive
105 | O=c1c2cc(Br)ccc2nc(-c2cccc(Cl)c2)n1O | inactive
106 | COc1ccc([N+](=O)[O-])cc1NC(=O)COC(=O)/C=C/c1ccco1 | inactive
107 | C=CCSc1nc(Cc2ccc(Cl)cc2)nc2ccccc12 | inactive
108 | NC(=O)c1c(Nc2nc3c(F)cccc3s2)sc2c1CCCC2 | inactive
109 | CCN(CC)CC(=O)Nc1nn(-c2ccccc2)nc1C(N)=O | inactive
110 | Cc1ccc(C(=O)COC(=O)CCN2C(=O)C3C4CC(C(Br)C4Br)C3C2=O)cc1 (configuration not stated) | inactive
111 | Cc1ccc(-n2cnc3ncnc(-c4ccccc4)c32)cc1 | inactive
112 | CCOC(=O)Nc1ccc2c(c1)N(C(=O)CCN1CCN(CCO)CC1)c1ccccc1CC2 | inactive
